# Measured values taken from PubChem BioAssay (NCATS).
# Inconclusive results are not listed. A number with no mark means an inactive call. Calls come from the whole dose curve; as a rule, active = well fitted curve in either direction with a large enough effect (not every such curve was filed as active); inconclusive = small, poorly fitted or top-dose-only effect, or another doubt; inactive = flat fitted curve, though single readings scatter.
# Assay: Stat Signaling Pathway (AID 446);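 note: ME-180 cervical cancer cells given 40 pM IL-6 alongside compound; SIE-controlled beta-lactamase reporter measured as 460/530 nm FRET emission ratio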
# Details: ME-180 (cervical carcinoma) SIE beta-lactamase reporter, IL-6 stimulated, 5 h; at 17.2 µM (top of the series) unless noted
# How it was run: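 Compound effects on IL-6-induced STAT reporter activity were measured in ME-180 cells. After overnight culture, cells were co-treated with 40 pM IL-6 for 5 hrs before beta-lactamase substrate loading at room temperature.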
# % is set by controls: 0 for no effect and ±100 for the full control effect.
row,SMILES,"activity, negative = inhibition [%]"
1,CC(C)Cc1[nH]c(=O)c(C#N)c2c1CCCC2,8.54
2,CCCCCC1CC(CC#CCN2CCOCC2)C(=O)O1 (configuration not stated),-2.28
3,Cn1c(=O)c2c(nc(NCc3ccco3)n2CCc2ccccc2)n(C)c1=O,-5.04
4,Cc1cc2c(c(=O)n1Cc1cccnc1)C(c1ccccc1)C(C#N)=C(N)O2 (configuration not stated),-17
5,Cc1cc(C)n(-c2ncnc3sc(C)c(C)c23)n1,6.68
6,CC12CN3CC(C)(CN(C1)C3c1ccc(Cl)cc1Cl)C2O (configuration not stated),3.23
7,Cc1nnc2n(-c3ccccc3)c(=O)c3c4c(sc3n12)CCCC4,10.4
8,CCCn1nc(Oc2nc(SC)nc(N(C)C)n2)ccc1=O,-17.7
9,COc1ccc2nc(SCC(=O)O)nc(C)c2c1,3.73
10,c1ccc(OCc2nn3c(-c4ccco4)nnc3s2)cc1,-4.83
11,CC(O)(C#CCN1CCOCC1)c1ccccc1 (configuration not stated),7.2
12,CCCCOc1ccccc1P(=O)(O)CP(=O)(c1ccccc1)c1ccccc1,-14.9
13,CN(C)c1ccc(C=NCCC2(O)CCOC(C)(C)C2)cc1 (configuration not stated),-0.198
14,COc1ccc(OC)c(C2C(C#N)=C(N)Oc3cc(C)[nH]c(=O)c32)c1 (configuration not stated),3.99
15,Clc1ccc2nc(CSc3nc4ccccc4o3)cn2c1,-8.83
16,S=c1[nH]nc(-c2ccco2)n1C1CCCCC1,1.34
17,COc1cccc(OC)c1C(=O)Nc1nc2ccc(S(C)(=O)=O)cc2s1,-10.6
